“And” between values parts separate entries of the source, which are not always exact repeats. Identical values can stand only once. Compounds without any hit were thinned out: in the full panel of roughly 83,000, 20% have a hit.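 In brief: 96-well plates, 48 h treatment, single concentration, percent growth endpoint.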 The source made the active and inactive calls. Rule for the calls: active = growth percent below 10; inactive = the rest.
Legend:
Experiment in all cases: NCI-60 one-dose screen, 48 h (100 = growth as untreated, 0 = no growth, -100 = all killed)
Conditions in all cases: 10 µM unless noted
[1] = tested on: SR leukemia
[2] = tested on: RPMI-8226 leukemia
[3] = tested on: OVCAR-8 ovarian
[4] = tested on: OVCAR-4 ovarian
[5] = tested on: SK-OV-3 ovarian
[6] = tested on: IGROV1 ovarian
[7] = tested on: OVCAR-3 ovarian
[8] = tested on: HS 578T breast
[9] = tested on: NCI/ADR-RES ovarian
[10] = tested on: OVCAR-5 ovarian

Row | SMILES | growth [1] | growth [2] | growth [3] | growth [4] | growth [5] | growth [6] | growth [7] | growth [8] | growth [9] | growth [10]
1 | CCN(CC)CCO/N=C1\CC(c2ccc(OC)c(OC)c2)Oc2ccccc21 (stereo not given) | 98.5% (inactive) | 87.8% (inactive) | 102% (inactive) | 96.5% (inactive) | 96.5% (inactive) | 88.8% (inactive) | 111% (inactive) | 90.3% (inactive) | 89.6% (inactive) | 
2 | COc1ccc(C(=O)C(O)c2ccc(OC)cc2)cc1 (stereo not given) | 102% (inactive) and 94% (inactive) | 112% (inactive) and 106% (inactive) | 99.8% (inactive) and 101% (inactive) |  | 106% (inactive) and 101% (inactive) | 102% (inactive) and 110% (inactive) | 112% (inactive) and 107% (inactive) |  | 102% (inactive) | 
3 | CCOC(=N)c1ccc(C(=N)OCC)cc1 | 91.7% (inactive) | 109% (inactive) | 105% (inactive) | 106% (inactive) | 93.2% (inactive) | 111% (inactive) | 124% (inactive) | 96.8% (inactive) | 104% (inactive) | 
4 | CCOC(=O)C1=C(C)NC(C)=C(C(=O)OCC)C1 | 101% (inactive) and 105% (inactive) | 92.6% (inactive) and 99.2% (inactive) | 121% (inactive) and 96.9% (inactive) |  | 105% (inactive) and 112% (inactive) |  | 102% (inactive) and 114% (inactive) | 101% (inactive) and 94% (inactive) | 114% (inactive) and 105% (inactive) | 104% (inactive) and 92.4% (inactive)
5 | c1ccc2c[n+](Cc3ccc4ccccc4n3)ccc2c1 | 98.1% (inactive) | 57.2% (inactive) | 69% (inactive) | 67.1% (inactive) | 88.5% (inactive) | 80.5% (inactive) | 62.1% (inactive) | 86.2% (inactive) | 102% (inactive) | 
6 | CC(CN(C)C)CN1c2ccccc2Sc2ccccc21 (stereo not given) | 79.1% (inactive) and 96.2% (inactive) and 45.7% (inactive) | 74.9% (inactive) | 95.7% (inactive) and 109% (inactive) and 101% (inactive) | 88.1% (inactive) and 102% (inactive) and 84% (inactive) | 97.2% (inactive) and 95.8% (inactive) and 101% (inactive) | 73.5% (inactive) and 92% (inactive) | 114% (inactive) and 98.6% (inactive) and 90.7% (inactive) | 77.5% (inactive) and 91.1% (inactive) and 67.1% (inactive) | 79.2% (inactive) and 85.1% (inactive) and 81.4% (inactive) | 
7 | Nc1ccccc1SC(CC(=O)c1ccccc1)c1cccc([N+](=O)[O-])c1 (stereo not given) | 70.2% (inactive) and 2.4% (active) | -30.1% (active) and -4.39% (active) | 87.9% (inactive) and 92.8% (inactive) | 89% (inactive) and 74.5% (inactive) | 104% (inactive) and 109% (inactive) | 127% (inactive) and 96.5% (inactive) |  | 106% (inactive) and 110% (inactive) | 91.4% (inactive) and 92.9% (inactive) | 
8 | O=P(O)(O)OC1C(OP(=O)(O)O)C(OP(=O)(O)O)C(OP(=O)(O)O)C(OP(=O)(O)O)C1OP(=O)(O)O.[Cu+2] (stereo not given) | 81.4% (inactive) | 101% (inactive) | 76.8% (inactive) | 110% (inactive) | 114% (inactive) |  |  | 92.4% (inactive) | 97.3% (inactive) | 
9 | Cc1cc2ccccc2c2cc3ccccc3cc12 | 40.8% (inactive) | 105% (inactive) | 98.9% (inactive) |  | 90.6% (inactive) | 61.8% (inactive) | 100% (inactive) | 95.2% (inactive) | 98.8% (inactive) | 
10 | Clc1ccc(/C=C/c2ccc3ccccc3n2)cc1 | 29% (inactive) and 59.4% (inactive) | 5.44% (active) and 63% (inactive) and 86.9% (inactive) | 28.9% (inactive) and 86.1% (inactive) and 109% (inactive) |  | 20.4% (inactive) and 83% (inactive) and 84.6% (inactive) | 52.6% (inactive) and 27.6% (inactive) and 75.1% (inactive) | -20.4% (active) and 106% (inactive) and 92.8% (inactive) | -20% (active) and 168% (inactive) and 96.4% (inactive) | 83.6% (inactive) and 92% (inactive) and 79.4% (inactive) | 
11 | Nc1[nH][nH]c(=O)c1N=Nc1ccccc1 | 125% (inactive) and 98.6% (inactive) | 110% (inactive) | 102% (inactive) and 108% (inactive) | 99.6% (inactive) | 101% (inactive) and 107% (inactive) | 109% (inactive) and 104% (inactive) | 106% (inactive) and 111% (inactive) | 107% (inactive) and 130% (inactive) | 106% (inactive) and 105% (inactive) | 
12 | COc1ccc(CCNC(=S)NN)cc1OC | 104% (inactive) | 99% (inactive) | 103% (inactive) | 99.3% (inactive) | 121% (inactive) |  | 108% (inactive) | 102% (inactive) | 102% (inactive) | 
13 | COC(=O)c1nc(=S)[nH]c(C(=O)OC)c1C(=O)c1ccccc1 | 113% (inactive) | 107% (inactive) | 110% (inactive) | 106% (inactive) | 111% (inactive) | 101% (inactive) | 112% (inactive) | 99% (inactive) | 108% (inactive) | 
14 | CC(=O)c1cc2ccccc2o1 | 98.3% (inactive) | 98.6% (inactive) | 115% (inactive) | 114% (inactive) | 96.8% (inactive) | 110% (inactive) |  | 108% (inactive) | 102% (inactive) | 
15 | CN(C)C(=S)N(C)C | 94.9% (inactive) | 98.2% (inactive) | 109% (inactive) |  | 99.7% (inactive) |  | 107% (inactive) | 157% (inactive) | 102% (inactive) | 105% (inactive)
16 | N#Cc1ccc(/C=C/C(=O)c2ccccc2)cc1 | -63.9% (active) | -35.6% (active) and -54.9% (active) | 98.9% (inactive) and 98.8% (inactive) | 95.2% (inactive) and 103% (inactive) | 123% (inactive) and 106% (inactive) |  | 55.4% (inactive) and 75.5% (inactive) | 128% (inactive) and 102% (inactive) | 111% (inactive) and 95.8% (inactive) | 
17 | CCOC(=O)c1csc(N)n1 | 102% (inactive) | 83.7% (inactive) and 97.4% (inactive) | 97.4% (inactive) | 104% (inactive) and 94.9% (inactive) | 101% (inactive) and 98% (inactive) | 56.3% (inactive) and 109% (inactive) |  | 95.1% (inactive) and 101% (inactive) | 111% (inactive) and 104% (inactive) | 
18 | CNc1ccc(O)cc1 | 126% (inactive) | 102% (inactive) and 87.4% (inactive) | 96.7% (inactive) and 106% (inactive) |  | 105% (inactive) and 108% (inactive) | 135% (inactive) and 119% (inactive) | 113% (inactive) and 114% (inactive) | 115% (inactive) and 142% (inactive) | 114% (inactive) and 102% (inactive) | 
19 | N#Cc1c[nH]n2ccnc12 | 120% (inactive) | 112% (inactive) | 98.2% (inactive) |  | 95.3% (inactive) |  | 110% (inactive) | 117% (inactive) | 105% (inactive) | 
20 | CC(=O)C[n+]1ccccc1Sc1ccc(Cl)cc1 | 57.4% (inactive) | 84.7% (inactive) | 92.8% (inactive) |  | 109% (inactive) | 101% (inactive) | 100% (inactive) | 84.3% (inactive) | 111% (inactive) | 
21 | N=C(N)N1CCc2ccccc2C1 | 75.1% (inactive) and 93.9% (inactive) | 74.5% (inactive) and 80.8% (inactive) | 89.9% (inactive) and 103% (inactive) | 95.4% (inactive) and 117% (inactive) | 101% (inactive) and 107% (inactive) | 102% (inactive) | 104% (inactive) and 101% (inactive) |  | 92.9% (inactive) and 114% (inactive) | 
22 | Nc1nc(N)c2cc(S(=O)(=O)c3ccccc3)ccc2n1 |  | 51% (inactive) and 54.5% (inactive) | 38% (inactive) and 43.5% (inactive) | 54% (inactive) | 62.1% (inactive) and 52.1% (inactive) | 36.6% (inactive) and 58.6% (inactive) | 53.9% (inactive) and 59.7% (inactive) | 65.8% (inactive) and 73.4% (inactive) | 41.2% (inactive) and 50.2% (inactive) | 39.2% (inactive) and 75.8% (inactive)
23 | O=C(O)C1CSCN1 (stereo not given) | 97.4% (inactive) | 106% (inactive) and 105% (inactive) | 113% (inactive) and 98.8% (inactive) | 112% (inactive) and 102% (inactive) | 105% (inactive) and 94.9% (inactive) | 106% (inactive) | 120% (inactive) and 107% (inactive) | 136% (inactive) and 112% (inactive) | 108% (inactive) and 87.2% (inactive) | 
24 | CCC/C(=N/NC(N)=O)c1ccco1 | 96.1% (inactive) | 95.2% (inactive) | 98% (inactive) |  | 91.6% (inactive) | 104% (inactive) | 117% (inactive) | 97.5% (inactive) | 100% (inactive) | 
25 | Cc1cc(O)c(C(C)C)cc1N=O | 110% (inactive) | 97.2% (inactive) | 102% (inactive) and 92.1% (inactive) |  | 96.4% (inactive) and 105% (inactive) |  | 109% (inactive) and 88.8% (inactive) | 104% (inactive) and 114% (inactive) | 98.7% (inactive) and 106% (inactive) | 101% (inactive) and 108% (inactive)
